Pf Dd2 inh = Plasmodium falciparum Dd2 growth inhibition. P. falciparum Dd2 growth, SYBR Green, 72 h. Potency, µM (doses to about 28.9 µM), for the others: at the top dose activity, negative = inhibition, usual class: inhibitors. actives 4.3% (n = 120,000). AID 1347417; active = well fitted inhibition curve with a large enough effect;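 note: plate controls were DMSO vehicle for no effect and reference drug for full effect; nearly all actives have a fitted effect of over 65% in size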
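Infected erythrocytes (Dd2, 0.3% parasitemia, 2.5% hematocrit final) are added to compound in RPMI-1640/Albumax II medium, grown 72 h at 37C in low oxygen, then lysed with saponin/Triton-X containing SYBR Green and read by fluorescence.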
Starred values were filed as active, the others as inactive; [ ] = remark or other dose. This is one part of a sample in which hits are shown more often than they occur. Potency is the fitted concentration of half-maximal effect.

What do the screens show for `CCC(C)NC(=O)C(NC(=O)c1ccc(F)cc1)C1CCN(C(=O)c2cccc(F)c2)CC1` (centres undefined)?
Pf Dd2 inh: inactive

What do the screens show for `COc1ccc(-c2cnc([C@@H]3COCCN3Cc3ccc(C)cc3)[nH]2)cc1`?
Pf Dd2 inh: inactive

How did Cc1nn(C)c2nc(N3CCCCC3CN3CCOCC3)sc12 (centres undefined) do in these assays?
Pf Dd2 inh: 0%

What do the screens show for `O=C(NC1CCN(c2cc(-c3cccs3)[nH]n2)CC1)c1cccc(Cl)c1`?
Pf Dd2 inh: inactive

What do the screens show for `O=C(C1CCC1)N1CCN(C2CCN(Cc3ccccn3)C2=O)CC1` (centres undefined)?
Pf Dd2 inh: -20%

How did CC(C)N1C[C@@H]2C[C@H]1C(=O)N(CC1CC1)c1ccccc1O2 do in these assays?
Pf Dd2 inh: 11µM*

What do the screens show for `CCN1CCN(c2ccc(-c3cccc(N)c3)nn2)CC1`?
Pf Dd2 inh: inactive

How did Cc1ccc(CNC(=O)C2CCc3nc(N4CCN(C(=O)C(C)C)CC4)sc3C2)o1 (centres undefined) do in these assays?
Pf Dd2 inh: 7.9µM*

Results for CCc1cc(=O)n(CC(=O)Nc2ccccc2)c(-c2ccccc2)n1 ?
Pf Dd2 inh: -3%

How did CCCN1CCC2(CCN(C(=O)OC)CC2)Oc2ccccc21 do in these assays?
Pf Dd2 inh: inactive

How did CCc1ccc(C(=O)NCCn2ccn3nc(-c4ccc(F)cc4)cc3c2=O)cc1 do in these assays?
Pf Dd2 inh: 4µM*

How did CCn1cc(S(=O)(=O)N2CCC(c3noc(-c4cnccn4)n3)C2)cn1 (centres undefined) do in these assays?
Pf Dd2 inh: 68%[5.79 µM]

Results for O=C(Nc1cccc(C(F)(F)F)c1)c1cc2ccc3cccnc3c2[nH]1 ?
Pf Dd2 inh: 30%

What do the screens show for `O=C(C[C@H]1NC(=O)c2ccccc2NC1=O)NC1CCCCC1`?
Pf Dd2 inh: -11%

Results for CCOc1ccc(CC(=O)N2[C@@H]3CC[C@H]2CC(NC(=O)c2cnc(C)cn2)C3)cc1 (some centres undefined) ?
Pf Dd2 inh: inactive

Results for Cc1ccsc1CN1CCC2(CC1)Cc1ccccc1CNC2=O ?
Pf Dd2 inh: -36%

Results for Cc1cccc(-n2nc(-c3c(C)nc4scc(CC(=O)N5CCCC5)n4c3=O)cc2C)c1 ?
Pf Dd2 inh: -5%

Results for CCc1cccc(-n2c(=O)c3cccnc3n2CC(=O)Nc2ccccc2C(=O)OC)c1 ?
Pf Dd2 inh: 49%[5.79 µM]

How did O=C(NCC1CC1)c1cn(C2CN(C(=O)Nc3ccccc3F)C2)nn1 do in these assays?
Pf Dd2 inh: 22%

How did CC(C(=O)N1CCC(c2cc(Cc3ccccc3)[nH]n2)CC1)N1CCCC1=O (centres undefined) do in these assays?
Pf Dd2 inh: -8%

How did O=C1NCc2ccccc2CC12CCCN2Cc1ccc(F)cc1F (centres undefined) do in these assays?
Pf Dd2 inh: 0%

What do the screens show for `CCc1nc2c(c(-c3ccc(OC)cc3)n1)CCN([S+](=O)([O-])c1c(C)noc1C)CC2`?
Pf Dd2 inh: 23%

How did CC(C)N1C[C@H](O)C[C@H]1c1nnc2n1CCN(C(=O)c1ccccc1F)C2 do in these assays?
Pf Dd2 inh: 39%

How did N#Cc1c(Nc2cccc(F)c2)sc(C(=O)c2ccc(Cl)cc2)c1N do in these assays?
Pf Dd2 inh: 22%

Results for CCN(CC)C(=O)c1sc2c(c1C)c(=O)n(CCc1ccccc1)c(=O)n2Cc1ccc(C)cc1 ?
Pf Dd2 inh: 11µM*

Results for Cn1ccnc1-c1ccc(N2CCC(C(O)Cc3ccccc3)CC2)nn1 (centres undefined) ?
Pf Dd2 inh: -19%

How did O=C1NC[C@@H](CCC(=O)N2CCCCC2)N2C[C@@H](NC(=S)Nc3ccc(Cl)cc3)C[C@@H]12 do in these assays?
Pf Dd2 inh: 6.3µM*

How did O=C(C1CCCC1)N1C[C@@H](COc2ccncc2)[C@H](c2ccccn2)C1 do in these assays?
Pf Dd2 inh: 0%

How did CSCC(=O)N[C@H]1CCN2C(=O)c3cc(-c4cccc(C)c4C)ccc3NC(=O)[C@H]12 do in these assays?
Pf Dd2 inh: inactive

How did CCC1c2nccn2CCCN1C(=O)CCc1c(C)noc1C (centres undefined) do in these assays?
Pf Dd2 inh: -23%

What do the screens show for `CN(C)c1cccc(C(=O)N2CCNc3cnc(Nc4cccc(C(F)(F)F)c4)nc3C2)c1`?
Pf Dd2 inh: 7.9µM*

Results for CC(=O)N1Cc2ccccc2OC2(CCN(C(=O)CCc3c[nH]c4ccccc34)CC2)C1 ?
Pf Dd2 inh: -27%

Results for Cc1ccccc1N1Cc2c(NCCOc3ccccc3)ncnc2N(C)CC1=O ?
Pf Dd2 inh: inactive

Results for Fc1ccc(CCC2CCCN(Cc3nccs3)C2)cc1F (centres undefined) ?
Pf Dd2 inh: inactive

Assay outcomes: PubChem BioAssay, National Center for Advancing Translational Sciences (NCATS)
